Sm TGR block – blocks Schistosoma mansoni thioredoxin glutathione reductase | Q962Y6 | purified TGR, DTNB reduction, TNB absorbance 405 nm | Potency, µM (titrated, usually from 114 µM), without a hit: at the top dose activity change, negative = inhibition, hits mostly inhibitors | 360,000 compounds, 3% hits | AID 485364; further: nearly all actives have a fitted effect of over 60% in size
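TGR 20 nM + NADPH 100 uM (dispensed conc.), cpd preinc 15 min RT; start with NADPH (500 uM addition) then DTNB (15 mM addition). Kinetic TNB absorbance, 405 nm filter. Four-parameter Hill fit across titration.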
MARV entry inh – Marburg virus entry inhibition; Marburg virus pseudotyped entry inhibition, cell reporter; Potency, µM (series often up to 37.8 µM), for inactives: at the top dose activity change, negative = inhibition, most hits filed as inhibitors; 300,000 compounds, 1.8% hits; calls by dose curve; tested in HEK293 cells
FMDV inh – foot and mouth disease virus antiviral activity; FMDV antiviral cell-based qHTS; Potency, µM (titrated, usually from 57.9 µM), without a hit: at the highest dose activity change, negative = inhibition, most hits filed as inhibitors; 410,000 compounds, 1.2% hits; calls by dose curve; tested in HEK293T cells; further: read-out not given here; nearly all actives have a fitted effect of over 45% in size
HCV inhibitor – blocks hepatitis C virus. Huh7.5.1 HCVcc-Cre infection, luciferase reporter, 44 h. 340,000 compounds, 3.4% hits. AID 651820. Potency, µM (titrated, usually from 41.8 µM), for the others: at the top dose activity change, negative = inhibition, hits mostly inhibitors
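1,000 cells/well; 4 h culture; + compound; + HCVcc-Cre (~0.5 moi); 44 h; luciferase substrate, RT 15 min; read 15 sec.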
LASV entry inh – inhibitors of Lassa virus binding or cell entry; Lassa virus pseudotype entry inhibition, cell reporter; Potency, µM (titrated, usually from 37.9 µM), without a hit: top-dose activity change, negative = inhibition, most hits filed as inhibitors; 300,000 compounds, 1.2% hits; AID 540256; calls by dose curve; tested in HEK293 cells; further: nearly all actives have a fitted effect of over 50% in size
RE007 growth inh – less growth of the S. pombe RE007 Vpr strain; S. pombe RE007 Vpr strain, BacTiter-Glo ATP luminescence, 24 h; Potency, µM (highest dose often 92.2 µM), inactives show top-dose activity change, negative = less growth, most hits filed as inhibitors; 360,000 compounds, 0.21% hits; active means well fitted falling curve with a large enough effect; inconclusive means small, poorly fitted or top-dose-only effect; inactive means no such curve, though single readings can be large or run the other way; further: nearly all actives have a fitted effect of over 50% in size
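Fission yeast strain RE007, carrying one chromosomally integrated HIV-1 vpr copy, was seeded at OD 0.01 in PMG+AL medium with 23 nL pinned compound. After 24 h at 30 °C and 99% humidity, viability was read by BacTiter-Glo luminescence.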
Starred values were filed as active, the others as inactive; ? = inconclusive; nt = no result given; ! = a repeat was not active; [ ] = another dose, or the depositor's remark. A selection: hits, their analogues and other compounds. The true share with any hit is near 7.2%. Unless noted, the call rests on the fitted dose curve; in most records, active means well fitted curve in the direction sought with a large enough effect; inconclusive means small, poorly fitted or top-dose-only effect, or another doubt; inactive means no such curve, though single readings can be large; an effect the other way counts as inactive or inconclusive. On the % scale 0 is the no-effect control and ±100 the full control effect; potency means the concentration at half of the fitted maximal effect.

SMILES	Sm TGR block	MARV entry inh	FMDV inh	HCV inhibitor	LASV entry inh	RE007 growth inh
CCN(CC)S(=O)(=O)c1cccc(C(=O)N[C@H](C(=O)NCc2ccc(Cl)cc2)C(C)C)c1	-8%	10µM*	?	?	13µM*	4%
Cc1ccc(NC2=NCC(=O)N2C2CCCC2)c(C)c1	22µM*	0%	-22%	7%	10%	-8%
Cc1ccc(S[C@@H](CCN2CC[C@H](C)CCC2=O)c2ccccc2)cc1	0%	nt	-9%	?	nt	20%
O=C(N/N=C/c1ccc(Br)s1)c1ccncc1	-14%	?	14%	-15%	?	13%
CN(C)CCN(C)C1CN(C2CCCC2)S(=O)(=O)C1 (stereo unspecified)	nt	nt	-12%	nt	nt	-5%
CCC/C(=N\NC(=O)CCC(=O)NCc1ccccc1)c1ccccc1	10%	?	-12%	-29%	4µM*	-6%
CC(C)(C)OC(=O)N1CCC(c2c(C(=O)NCc3ccco3)cnn2-c2ccc(F)cc2F)CC1	-27%	nt	1%	nt	?	nt
CCCCNC(=O)CSc1nc2cc3c(cc2c(=O)n1CCCC(=O)NCc1ccc(OC)cc1)OCO3	6%	nt	2%	nt	-4%[46.1 µM]	nt
S=c1sc2c(N3CCN(Cc4ccccc4)CC3)ncnc2n1-c1ccccc1	?	?	28µM*	5%	-9%	0%
Cc1nc(N2CCN(c3ccccn3)CC2)c2c(C)c(C(=O)Nc3c(C)cc(Br)cc3C)sc2n1	4%	nt	-22%	?	nt	-17%
COc1ccc(C(=O)Oc2cc(C)c(CN3CCOCC3)cc2C)cc1OC	40µM*	?	?	-17%	1%	4%
CC1CCN(C(=O)c2ccc(S(=O)(=O)Cc3ccccc3F)c([N+](=O)[O-])c2)CC1	-25%	?	20µM*	?	?	4%
CCn1c(C)cc(=S)c2ccccc21	4µM*	20%	-24%	-2%	11%	-6%
O=[N+]([O-])c1c(NCCO)cc(N2CCCCC2)c2nonc12	2%	-22%[46.1 µM]	-15%	-9%	-21%	9%
O=C(Nc1cc(S(=O)(=O)Nc2ccccc2Cl)ccc1O)c1cc2c(s1)CCCC2	-29%	nt	33%	-6%	nt	-11%
Cc1cc(C)n(-c2cccc(C(=O)NCC3Cc4cccc(-c5ccccn5)c4O3)c2)n1 (stereo unspecified)	nt	nt	-28%	nt	nt	nt
C[C@H]1[C@H](N=[N+]=[N-])[C@H](O)CCO[C@@H]1c1ccccc1	nt	13%[14.2 µM]	nt	nt	nt	nt
Cc1csc(NC(=O)c2ccc(OCC3CCCO3)cc2)n1 (stereo unspecified)	6%	4.5µM*	-68%	11µM*	3.5µM*	-9%
CN(Cc1ccccc1)C(=O)c1ncn(C)c1C(=O)N(C)Cc1ccccc1	20µM*	nt	-6%	-2%	nt	-12%
Cn1c(=O)c(C(=O)NNC(=O)c2ccccc2F)c(O)c2ccccc21	-8%	?	-9%	9%	?	-8%
Cc1ccc(-n2nc(C)c(NC(=O)CCl)c2C)cc1	50µM*	?	-25%	?	10µM*	nt
CN(C)NC1=CC(=[N+]2CCCC2)CC(C)(C)C1	-3%	2%[46.1 µM]	-5%	-8%	0%	-11%
CC1CN(CCC(=O)NCc2ccc3ncccc3c2)Cc2cc(Cl)ccc2O1 (stereo unspecified)	nt	nt	-4%	nt	nt	nt
Cn1c(SCC(=O)NCc2ccco2)nc2ccccc2c1=O	0%	10%	-13%	19%	13%	-4%
COc1ccccc1N1CCN(c2ccc(-c3nc(-c4ccccc4)no3)cc2[N+](=O)[O-])CC1	-2%	?	-13%	nt	0%[46.1 µM]	nt
SMILES	Sm TGR block	MARV entry inh	FMDV inh	HCV inhibitor	LASV entry inh	RE007 growth inh
CC(=O)Nc1ccc(NC(=O)c2nc(S(=O)(=O)Cc3ccccc3)ncc2Cl)cc1	5µM*	nt	32µM*	-20%	nt	-1%
Cc1ccsc1C1Nc2ccc3ncccc3c2C2=C1C(=O)CC(C)(C)C2 (stereo unspecified)	3%	?	-28%	-6%	?	0%
COc1ccc(-n2nc(C(=O)Nc3ccc(Cl)cn3)c3c4ccccc4n(C)c3c2=O)cc1	3%	-10%[46.1 µM]	0%	nt	11%[46.1 µM]	nt
COC(=O)c1c(NC(=O)c2ccccc2N(C)S(=O)(=O)c2ccccc2)sc2c1CCCC2	1%	4.5µM*	10%	?	?	-8%
CC(C)c1ccc(S(=O)(=O)c2cnc(SCC(=O)Nc3cccc(C(F)(F)F)c3)nc2N)cc1	9%	nt	?	nt	-5%[46.1 µM]	nt
C=CCNC(=O)C(=O)Nc1ccc2c(c1)N(S(=O)(=O)c1cccs1)CCC2	7%	?	-5%	?	8.9µM*	-3%
CCN1CCN(CCCNC(=O)c2ccc3c(c2)N(Cc2ccc(C)cc2)CCS3)CC1	-14%	nt	-5%	11µM*	nt	5%
CCOC(=O)c1ccc(N2C(=O)c3[nH]nc(-c4ccc(OC)cc4)c3C2c2cccc(O)c2)cc1 (stereo unspecified)	2%	?	32µM*	nt	?	nt
COc1ccccc1-c1c(C)nn2c(N3CCOCC3)cc(C)nc12	1%	nt	?	?	nt	24%
O=C(/C=C/c1cc[n+](CC(=O)c2ccc3cccc4c3c2CC4)cc1)c1ccc2cccc3c2c1CC3	-34%	nt	-13%	6.3µM*	nt	-8%
O=C(Nc1ccc2c(c1)OCCO2)c1ccc(Br)c(S(=O)(=O)N2CCOCC2)c1	12%	?	18µM*	?	?	27%
Cc1nnc(NC(=O)c2sc3ccccc3c2Cl)s1	-1%	?	-69%	-9%	12µM*	?
CN(Cc1ccccc1)c1ncnc2sccc12	-4%	?	?	8.9µM*	-21%	9%
CCOc1cccc(-c2nnc3n2N=C(c2cc(OC)ccc2OC)CS3)c1	-8%	-7%	?	11µM*	-9%	0%
Cc1ccc(NC(=O)CSc2ccc3c(c2)OCCO3)c(O)c1	-10%	nt	-14%	10µM*	nt	10%
CCCCn1c2c(c(=N)c3c1CCC3)CCC2	-2%	?	?	?	?	-9%
CCOC(=O)c1ccc(N2C(=O)CC(C(=O)OC)=C2C)cc1	-14%	-23%[46.1 µM]	-12%	-4%	-5%	3%
Cc1ccc(C)c(NC(=O)C2C3C=CC(O3)C2C(=O)O)c1 (stereo unspecified)	45µM*	-2%	-3%	16%	15%	-3%
Cc1nc(-c2c(-c3ccc(O)cc3O)noc2C(F)(F)F)cs1	0%	?	35µM*	?	?	-11%
Cc1cc(NC(=O)c2ccco2)cc(-c2nc3cc(Cl)ccc3o2)c1O	-1%	1%[46.1 µM]	0%	nt	19%[46.1 µM]	nt
NCCNC(=O)c1c(O)c2cccc3c2n(c1=O)CCC3	-1%	10µM*	-25%	-26%	8%	-16%
CCOC(=O)c1c(-c2ccc(C)o2)csc1NC(=O)CSc1ncn[nH]1	20µM*	0%	-16%	?	15%	9%
Cc1ccc(-n2c(SCc3cn4ccsc4n3)nc3ccccc3c2=O)cc1	-9%	-24%	-10%	10µM*	?	-11%
O=S(=O)(c1ccc(S(=O)(=O)N2CCN(Cc3ccccc3)CC2)cc1)N1CCOCC1	5%	5%	nt	nt	nt	nt
CC1CCCCN1CCCNC(=O)c1ccc2c(=O)n(CCc3ccccc3)c(=O)[nH]c2c1 (stereo unspecified)	-21%	?	8%	4µM*	?	6%
